Test results reported in PubChem BioAssay (NCI).
Compounds without any hit were thinned out: in the full panel of roughly 79,000, 15% have a hit. Unmarked numbers belong to inactive results. The source made the active and inactive calls. No stated cut-off is given here; in the data, active means growth inhibition above about 70%; inactive means the rest.

How the values were obtained:
[1] = NCI Yeast Anticancer Drug Screen. Data for the rad50 strain (AID 155);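 further: 0% = growth of vehicle-only cultures of the same strain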; settings: S. cerevisiae rad50 strain growth inhibition, stronger effect = higher value
Method in brief: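 Inhibition values express reduced yeast growth in compound-treated cultures relative to vehicle-treated controls.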

[2] = NCI Yeast Anticancer Drug Screen. Data for the mec2-1 strain (AID 157); settings: S. cerevisiae mec2-1 strain, stronger effect = higher value
Method in brief: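 Vehicle-treated cultures served as reference for growth inhibition of compound-exposed mec2-1 yeast.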

[3] = NCI Yeast Anticancer Drug Screen. Data for the sgs1 mgt1 strain (AID 161);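 further: 0% = growth of cultures given vehicle only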; settings: S. cerevisiae sgs1 mgt1 strain, stronger effect = higher value
Method in brief: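 Test agents were incubated with a DNA-repair-mutant yeast strain. Growth was then read and compared against vehicle-treated controls.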

[4] = NCI Yeast Anticancer Drug Screen. Data for the cln2 rad14 strain (AID 165);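 further: 0% = growth equal to vehicle treated cultures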; settings: S. cerevisiae cln2 rad14 strain, stronger effect = higher value
Method in brief: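 Each compound was tested on cln2 rad14 yeast. Inhibition of growth was calculated against vehicle-exposed controls.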

[5] = NCI Yeast Anticancer Drug Screen. Data for the bub3 strain (AID 167); settings: S. cerevisiae bub3 mutant strain, stronger effect = higher value
Method in brief: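 Steps: expose the mutant yeast strain to compound; grow alongside vehicle-treated cultures; measure growth; express inhibition against the vehicle cultures.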

[6] = NCI Yeast Anticancer Drug Screen. Data for the mlh1 rad18 strain (AID 175); settings: S. cerevisiae mlh1 rad18 strain growth inhibition, stronger effect = higher value
Method in brief: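 Vehicle-treated cultures served as the reference for growth inhibition in a yeast strain carrying DNA damage repair alterations exposed to each compound.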

[7] = at 5.0 µM (retest, dose inferred, filed as 0.5)
[8] = at 50.0 µM (retest, dose inferred, filed as 5.0)

Row | Compound | growth inhibition [1, 7] [%] | growth inhibition [1, 8] | growth inhibition ([1]; at 50.0 µM) | growth inhibition [2, 7] [%] | growth inhibition [2, 8] | growth inhibition ([2]; at 50.0 µM) | growth inhibition [3, 7] [%] | growth inhibition [3, 8] | growth inhibition ([3]; at 50.0 µM) | growth inhibition [4, 7] [%] | growth inhibition [4, 8] | growth inhibition ([4]; at 50.0 µM) | growth inhibition [5, 7] [%] | growth inhibition [5, 8] | growth inhibition ([5]; at 50.0 µM) | growth inhibition [6, 7] [%] | growth inhibition [6, 8] | growth inhibition ([6]; at 50.0 µM)
1 | CCCCCCCCCCCCCCCC1=NCCN1C | 14 | 99% (active) | 99.1% (active) | 9 | 100% (active) | 99.5% (active) | 29 | 99% (active) | 54.9% | 15 | 98% (active) | 96.5% (active) | 48 | 99% (active) | 99.3% (active) | 16 | 99% (active) | 98.9% (active)
2 | Cc1ccc(N2C(=O)C(Cl)=C(Cl)C2=O)cc1 | 11 | 99% (active) | 99.3% (active) | 12 | 100% (active) | 99.4% (active) | 20 | 100% (active) | 99.5% (active) | 8 | 99% (active) | 98.8% (active) | 16 | 99% (active) | 99.3% (active) | 14 | 100% (active) | 97.5% (active)
3 | Cc1cc(SCc2ccccc2)cc(C)[o+]1 | -1 | 92% (active) | 17.4% | 18 | 99% (active) | 44.4% | -20 | 88% (active) | 60.1% | -1 | 93% (active) | 55.8% | -2 | 96% (active) | 61.5% | -6 | 96% (active) | 63.7%
4 | CN1C(=O)c2cccc3c([N+](=O)[O-])ccc(c23)C1=O | -2 | 55% | 79.3% (active) | -30 | 65% | 17% | 3 | 68% | 73.2% (active) | 10 | 84% (active) | 56.1% | -9 | 80% (active) | 10.2% | 15 | 75% (active) | 27.6%
